According to PubChem BioAssay (Tox21):
Results filed as inconclusive are left out. The source made the active and inactive calls. Unless noted, calls come from the whole dose curve; as a rule, active = well fitted curve in the direction sought with a large enough effect in the repeat runs; inconclusive = weak or mixed curves; inactive = no such curve, though single readings can be large; an effect the other way counts as inactive or inconclusive.

Key:
[1] = qHTS assay to identify small molecule agonists of the vitamin D receptor (VDR) signaling pathway - cell viability counter screen (AID 743224); note: series mostly up to about 63 µM; nearly all actives have a fitted effect of over 50% in size
Procedure, shortened: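 VDR-bla cell line, quantitative HTS format; 16 h compound incubation (37C, 5% CO2); ATP-based CellTiter-Glo luminescence measured in the reporter assay wells.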

[2] = qHTS assay to identify small molecule agonists of the NFkB signaling pathway (AID 1159509; active = well fitted curve in the direction sought with a large enough effect in the signal ratio in the repeat runs, not every such curve was filed as active; the % refers to the signal ratio; note: series mostly up to about 61 µM)
Procedure, shortened: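 NFkB-bla ME-180 cells carry a beta-lactamase reporter under an NF-kB response element. They were plated overnight, then exposed to compounds for 5 h at 37 C. Read-out is LiveBLAzer FRET after 1.5 hr at room temperature (405 nm excitation; 460/530 nm emission).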

[3] = qHTS assay to identify small molecule agonists of the NFkB signaling pathway - cell viability counter screen (AID 1159515; calls by dose curve; note: series mostly up to about 61 µM; nearly all actives have a fitted effect of over 55% in size)
Procedure, shortened: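 Viability in NFkB-bla ME-180 cells was measured by CellTiter-Glo luminescence, 30 min room temperature, in wells already treated 5 hr with compounds and read for reporter FRET.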

[4] = qHTS assay to identify small molecule agonists of the endoplasmic reticulum stress response signaling pathway (AID 1159516; active = well fitted activation curve with a large enough effect in the signal ratio in the repeat runs, not every such curve was filed as active; the % refers to the signal ratio)
Procedure, shortened: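 ER stress element reporter (bla) in HeLa. 1,500 cells/well, overnight attachment; 5 hr compound; 2 hr RT substrate; dual-emission fluorescence.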

[5] = qHTS assay to identify small molecule agonists of the endoplasmic reticulum stress response signaling pathway - cell viability counter screen (AID 1159517; calls by dose curve;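 note: HeLa cells carrying an ER stress response element beta-lactamase reporter; series mostly up to about 61 µM; nearly all actives have a fitted effect of over 50% in size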)
Procedure, shortened: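 ESRE-bla HeLa cells, 1,500 per well, seeded overnight then treated with compounds for 5 hr at 37 C. After the beta-lactamase read, viability in the same wells is measured by CellTiter-Glo luminescence after 30 min at room temperature.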

[6] = qHTS assay to identify small molecule antagonists of the retinoid-related orphan receptor gamma (ROR-gamma) signaling pathway - cell viability counter screen (AID 1159520); note: nearly all actives have a fitted effect of over 50% in size
Procedure, shortened: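 Tet-on ROR gamma CHO cells were given compounds for 2 hr, then doxycycline hyclate at 1 uM final, and incubated 16 hr at 37 C. Viability was measured as ATP content by CellTiter-Glo luminescence.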

[7] = target: Nuclear receptor ROR-gamma (Homo sapiens) (UniProt P51449); test: qHTS assay to identify small molecule antagonists of the retinoid-related orphan receptor gamma (ROR-gamma) signaling pathway (AID 1159521;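 note: CHO cells with doxycycline inducible ROR-gamma driving an RORE luciferase reporter; top concentration of the series differs between compounds; nearly all actives have a fitted effect of over 50% in size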)
Procedure, shortened: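 CHO Tet-on RORγ, RORE-luc reporter. Cpd 2 h pre-incubation, then dox hyclate 1 uM final, 16 h, 37 C/5% CO2. ONE-Glo luminescence; decrease = antagonist.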

[8] = qHTS assay to identify small molecule agonists of the AP-1 signaling pathway - cell viability counter screen (AID 1159525; calls by dose curve; note: nearly all actives have a fitted effect of over 55% in size)
Procedure, shortened: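 AP-1-bla ME-180 cells in Opti-MEM with 0.5% dialyzed FBS, compound exposure 5 h at 37 C in 15-point titration. Viability read in the same wells as ATP content by CellTiter-Glo luminescence, normalised to tetra-n-octylammonium bromide and DMSO controls.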

[9] = qHTS assay to identify small molecule agonists of the AP-1 signaling pathway (AID 1159526; calls by dose curve)
[10] = target: Retinoic acid receptor RXR-alpha (Homo sapiens) (UniProt P19793); test: qHTS assay to identify small molecule agonists of the RXR signaling pathway (AID 1159527; calls by dose curve; note: nearly all actives have a fitted effect of over 35% in size)
Procedure, shortened: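 Read-out: beta-lactamase FRET ratio (405 nm excitation, 460 and 530 nm emission) after 2 hr substrate loading at room temperature. Cells were RXR-alpha-UAS-bla HEK 293T treated with compounds for 16 hr in 2% charcoal-stripped FBS medium.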

[11] = qHTS assay to identify small molecule agonists of the RXR signaling pathway - cell viability counter screen (AID 1159529)
Procedure, shortened: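 HEK 293T RXRa-bla cells, 2% CS-FBS; 5 h settle; cpd 16 h 37 C, 5% CO2; CellTiter-Glo 30 min RT, luminescence. Tetraoctyl ammonium bromide as positive control.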

[12] = qHTS assay to identify small molecule antagonists of the retinoid acid receptor (RAR) signaling pathway - cell viability counter screen (AID 1159551); note: nearly all actives have a fitted effect of over 35% in size
Procedure, shortened: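 Following overnight attachment, C3RL4 reporter cells received DMSO-dissolved compounds and then retinol (1 uM final). Six hours later at 37 C, ATP content was measured by CellTiter-Glo luminescence.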

[13] = qHTS assay to identify small molecule antagonists of the retinoic acid receptor (RAR) signaling pathway (AID 1159552; note: nearly all actives have a fitted effect of over 50% in size)
Procedure, shortened: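 Cells of the C3RL4 line were seeded, incubated overnight, then dosed with compounds in DMSO followed immediately by retinol (1 uM final). Six hours later luciferase detection reagent went in; signal was measured after 30 min at RT.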

[14] = qHTS assay to identify small molecule agonists of the retinoic acid receptor (RAR) signaling pathway (AID 1159553)
Procedure, shortened: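 Cell line C3RL4, RARE luciferase reporter. Treatment: compounds in DMSO, 6 hr, 37 C, 5% CO2, after overnight plating. Detection: luminescence, 30 min RT after reagent.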

[15] = qHTS assay to identify small molecule antagonists of the vitamin D receptor (VDR) signaling pathway - cell viability counter screen (AID 743225); note: nearly all actives have a fitted effect of over 50% in size
Procedure, shortened: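 Read-out: CellTiter-Glo luminescence measured 30 min after reagent addition at room temperature. Cells were VDR-bla HEK 293T exposed 16 h at 37C, 5% CO2, to compound with 3 nM final calcitriol agonist.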

[16] = qHTS assay to identify small molecule antagonists of the estrogen related receptor (ERR) signaling pathway - cell viability counter screen (AID 1224818);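 note: series mostly up to about 46 µM; viability measured after 17.5 h of compound exposure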
Procedure, shortened: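 Here, ERR cells are plated at 2,000 cells per well, allowed 6 h to attach, and treated with compounds in DMSO for 17.5 h at 37 C. CellTiter-Fluor is then added and fluorescence read after 30 min.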

[17] = qHTS assay to identify small molecule antagonists of the estrogen related receptor signaling pathway with the pleiotropic PPARgamma coactivator (PGC) cell viability counter screen (AID 1224822;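 note: series mostly up to about 46 µM; viability read after 17.5 h compound exposure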)
Procedure, shortened: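 qHTS format, DMSO compound stocks pin-transferred onto PGC/ERR cells 6 h after plating; 17.5 h exposure at 37 C, then CellTiter-Fluor fluorescence.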

[18] = qHTS assay to identify small molecule antagonists of the estrogen related receptor (ERR) signaling pathway (AID 1224819)
Procedure, shortened: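 LOPAC library screened for antagonism as reduced One-Glo luminescence in ERR reporter cells (2,000/well). Compounds were added after 6 h pre-incubation and left 18 h at 37C; reading followed a 30 min room-temperature reagent step.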

[19] = qHTS assay to identify small molecule agonists of the estrogen related receptor (ERR) signaling pathway (AID 1224820)
Procedure, shortened: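 ERR reporter cell line (from NTP), 2,000 cells/well, incubated 6 h before compound addition, then 18 h at 37 C. Luminescence measured 30 min after One-Glo reagent at room temperature.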

[20] = system: estrogen-related receptor alpha (ERRalpha) with PGC-1alpha coactivator, human; test: qHTS assay to identify small molecule antagonists of the estrogen related receptor signaling pathway with the pleiotropic PPARgamma coactivator (PGC) (AID 1224821; calls by dose curve)
Procedure, shortened: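 PGC/ERR reporter cell line, plated 6 h before compound addition, then exposed 18 h at 37 °C. Luciferase activity read by luminescence 30 min after One-Glo addition; decrease indicates antagonism.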

Measured: Potency

Chain of Retinoic acid receptor RXR-alpha (Homo sapiens) (P19793 whole entry, looked up): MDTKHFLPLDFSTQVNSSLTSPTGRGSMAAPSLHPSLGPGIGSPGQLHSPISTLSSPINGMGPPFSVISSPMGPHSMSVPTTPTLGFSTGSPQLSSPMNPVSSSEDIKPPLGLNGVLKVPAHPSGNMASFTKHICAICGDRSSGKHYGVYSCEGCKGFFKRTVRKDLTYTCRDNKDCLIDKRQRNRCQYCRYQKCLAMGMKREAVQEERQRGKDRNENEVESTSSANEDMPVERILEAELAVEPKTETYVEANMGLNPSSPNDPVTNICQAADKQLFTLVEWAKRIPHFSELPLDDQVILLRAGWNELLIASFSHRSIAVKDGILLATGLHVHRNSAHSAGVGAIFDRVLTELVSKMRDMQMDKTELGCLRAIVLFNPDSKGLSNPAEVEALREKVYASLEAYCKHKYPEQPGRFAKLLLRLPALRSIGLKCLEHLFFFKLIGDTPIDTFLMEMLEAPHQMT

CCCCCCCCS(=O)(=O)Cl
not listed: [15] | [16] | [17] | [18] | [19] | [20]
inactive: all other assays above

CCN(CC)CCOCCOC(=O)C1(c2ccccc2)CCCC1
not listed: [17] | [18] | [19] | [20]
inactive: all other assays above

CCN1CCC[C@H]1CNC(=O)c1c(O)c(Cl)cc(Cl)c1OC
not listed: [18] | [19] | [20]
inactive: all other assays above

CCn1nc(C(=O)O)c(=O)c2cc3c(cc21)OCO3
inactive: all assays above

O=C1NC(=O)[C@@]2(CCOc3ccc(F)cc32)N1
not listed: [18] | [19] | [20]
inactive: all other assays above

N=C(N)c1ccccc1
not listed: [15] | [18] | [19] | [20]
inactive: all other assays above

CCO/C([O-])=N/c1c[n+](N2CCOCC2)no1
inactive: all assays above

Brc1c(NC2=NCCN2)ccc2nccnc12
inactive: all assays above

N=c1nc(N2CCCCC2)cc(N)n1O
not listed: [18] | [19] | [20]
inactive: all other assays above

Nc1c2c(nc3ccccc13)CCCC2O (configuration not stated)
inactive: all assays above

Nc1ccccc1S(=O)(=O)O
not listed: [15] | [16] | [17] | [18] | [19] | [20]
inactive: all other assays above

CC(C)OC(=O)c1ccccc1
not listed: [15] | [16] | [17] | [18] | [19] | [20]
inactive: all other assays above

Nc1nc2c(ncn2COC(CO)CO)c(=O)[nH]1
not listed: [18] | [19] | [20]
inactive: all other assays above

CC(C(=O)O)c1ccc(CC2CCCC2=O)cc1 (configuration not stated)
not listed: [18] | [19] | [20]
inactive: all other assays above

CC(=O)OCC(CCn1cnc2cnc(N)nc21)COC(C)=O
not listed: [17] | [18] | [19] | [20]
inactive: all other assays above

CC[N+](C)(C)c1cccc(O)c1
not listed: [18] | [19] | [20]
inactive: all other assays above
